Growth inhibition, inhibition and outcome data for 21 compounds are collected here from PubChem BioAssay.

Where “and” joins values, the source holds several entries; their conditions need not be identical. Identical values can stand only once. Values without a mark were called inactive. For part of these data: Measured potencies and affinities stand elsewhere. Calls of active or inactive are those of the source. Unless noted, how the calls were made is not given here.

Test [1] can be described thus: antimalarial activity against Dd2 strain (AID 2302;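 active means growth inhibition above 50% at the single 2 µM test dose, taken to imply half-maximal potency below 2 µM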;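 further: 0% = DMSO untreated growth and 100% = chloroquine plus artemisinin killed control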). Particulars: P. falciparum Dd2 in RBCs, LDH growth readout, 72 h; at 2 µM; stronger effect = higher value.
A short description of test [2]: human hepatoma cell viability loss – ATP luminescence, cytotoxicity control for P. falciparum antimalarial project, primary screen (AID 2303;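 active means inhibition above 50%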;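 further: 0% = DMSO wells and 100% = digitonin-killed cells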). To be noted: HepG2 viability, 24-48 h, at 10 µM, stronger effect = higher value.
For test [3], the target named is L-lactate dehydrogenase (Plasmodium falciparum (isolate CDC / Honduras)) (UniProt Q27743). Briefly: PfLDH activity inhibition – cell lysate, 3D7 strain, counter-screen for P. falciparum growth inhibition project (AID 2304).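 Further: 0% = vehicle and 100% = reference inhibitor.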 To be noted: P. falciparum 3D7 crude extract, LDH APAD/NBT absorbance; at 2 µM; stronger effect = higher value. Background: The purpose of a counterscreen is to sort out artefacts and off-target activity.
L-lactate dehydrogenase (Plasmodium falciparum (isolate CDC / Honduras)), sequence (Q27743 whole entry, looked up): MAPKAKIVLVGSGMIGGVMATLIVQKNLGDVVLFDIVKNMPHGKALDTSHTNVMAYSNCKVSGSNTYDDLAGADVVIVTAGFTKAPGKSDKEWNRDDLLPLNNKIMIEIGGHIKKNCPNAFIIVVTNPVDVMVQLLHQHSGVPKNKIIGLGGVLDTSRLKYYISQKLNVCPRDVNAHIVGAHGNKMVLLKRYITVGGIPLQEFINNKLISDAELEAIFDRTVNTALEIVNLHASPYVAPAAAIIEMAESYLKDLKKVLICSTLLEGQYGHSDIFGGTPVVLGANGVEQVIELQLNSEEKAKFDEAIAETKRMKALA

The nature of test [4]: inhibition of 3D7 malaria parasite growth – strain 3D7 (AID 2306).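 Further: 0% = DMSO wells and 100% = chloroquine plus artemisinin control wells.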 Particulars: P. falciparum 3D7 erythrocytic growth, LDH absorbance, 72 h; at 2 µM; stronger effect = higher value.
The target of test [5] is Calcium-dependent protein kinase 1 (Plasmodium falciparum (isolate 3D7)) (UniProt P62344). Put plainly: PfCDPK1 kinase inhibitors, biochemical, TCAMS library (AID 1159585; cut-off not given, nearly all actives have IC50 up to about 0.98 µM;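 further: inhibitors leave more ATP so luminescence rises with inhibition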). To be noted: recombinant PfCDPK1, Kinase-Glo ATP depletion luminescence. For orientation: In Kinase-Glo more light means more ATP remaining.
Calcium-dependent protein kinase 1 (Plasmodium falciparum (isolate 3D7)), sequence (P62344 whole entry, looked up): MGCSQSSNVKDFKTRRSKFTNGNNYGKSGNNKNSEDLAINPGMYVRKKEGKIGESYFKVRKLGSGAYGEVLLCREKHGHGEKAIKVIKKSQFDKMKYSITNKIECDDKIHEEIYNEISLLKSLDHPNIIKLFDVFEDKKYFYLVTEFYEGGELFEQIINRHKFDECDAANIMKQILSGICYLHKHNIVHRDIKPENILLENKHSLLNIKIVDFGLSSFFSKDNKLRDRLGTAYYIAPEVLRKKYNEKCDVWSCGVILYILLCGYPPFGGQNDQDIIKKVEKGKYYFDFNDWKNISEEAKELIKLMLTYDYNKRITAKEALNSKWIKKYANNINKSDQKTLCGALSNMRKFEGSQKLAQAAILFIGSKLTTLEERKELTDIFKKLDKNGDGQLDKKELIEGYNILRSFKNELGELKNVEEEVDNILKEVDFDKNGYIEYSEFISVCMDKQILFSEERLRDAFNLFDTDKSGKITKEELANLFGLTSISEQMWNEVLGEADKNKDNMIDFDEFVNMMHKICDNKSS
Test [6] has as its target Plasmodium falciparum protein kinase 6 (PK6, PF3D7_1337100) (UniProt Q8IDW1). Put plainly: PfPK6 kinase inhibitors, biochemical, TCAMS library (AID 1159586). Particulars: recombinant PfPK6, Kinase-Glo ATP depletion luminescence.
Test [7] addresses Protein kinase 7 (PK7), Plasmodium falciparum 3D7 (PF3D7_0213400) (UniProt Q7YTF7). Put plainly: inhibition of Plasmodium PK7 catalytic activity – biochemical, TCAMS antimalarial set, Kinase-Glo luminescence (AID 1159587). Particulars: recombinant PfPK7, Kinase-Glo ATP depletion luminescence.
Test [8] addresses Calcium-dependent protein kinase 4 (Plasmodium falciparum (isolate 3D7)) (UniProt Q8IBS5). Briefly: PfCDPK4 kinase inhibitors, biochemical, TCAMS library (AID 1159588; cut-off not given, nearly all actives have IC50 up to about 0.91 µM). Particulars: recombinant PfCDPK4, Kinase-Glo ATP depletion luminescence.

Plasmodium falciparum protein kinase 6 (PK6, PF3D7_1337100), sequence (Q8IDW1 1-305): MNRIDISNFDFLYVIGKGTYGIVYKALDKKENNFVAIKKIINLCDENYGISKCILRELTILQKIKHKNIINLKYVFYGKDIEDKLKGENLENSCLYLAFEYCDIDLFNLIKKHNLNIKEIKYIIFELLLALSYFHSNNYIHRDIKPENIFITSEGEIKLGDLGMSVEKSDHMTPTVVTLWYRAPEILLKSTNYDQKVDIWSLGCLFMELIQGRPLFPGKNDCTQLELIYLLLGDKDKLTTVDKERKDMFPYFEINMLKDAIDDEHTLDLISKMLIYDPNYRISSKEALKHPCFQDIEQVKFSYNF
Protein kinase 7 (PK7), Plasmodium falciparum 3D7 (PF3D7_0213400), sequence (Q7YTF7 1-343): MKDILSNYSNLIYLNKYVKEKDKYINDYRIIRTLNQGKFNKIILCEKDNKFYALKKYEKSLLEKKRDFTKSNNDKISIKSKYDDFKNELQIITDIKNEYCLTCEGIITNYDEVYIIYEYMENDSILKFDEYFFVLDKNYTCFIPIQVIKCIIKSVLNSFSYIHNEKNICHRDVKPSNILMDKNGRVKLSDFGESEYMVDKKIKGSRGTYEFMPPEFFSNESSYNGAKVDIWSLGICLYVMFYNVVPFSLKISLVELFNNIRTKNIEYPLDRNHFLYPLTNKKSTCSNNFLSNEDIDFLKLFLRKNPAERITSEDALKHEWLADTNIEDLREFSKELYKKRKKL
Calcium-dependent protein kinase 4 (Plasmodium falciparum (isolate 3D7)), sequence (Q8IBS5 whole entry, looked up): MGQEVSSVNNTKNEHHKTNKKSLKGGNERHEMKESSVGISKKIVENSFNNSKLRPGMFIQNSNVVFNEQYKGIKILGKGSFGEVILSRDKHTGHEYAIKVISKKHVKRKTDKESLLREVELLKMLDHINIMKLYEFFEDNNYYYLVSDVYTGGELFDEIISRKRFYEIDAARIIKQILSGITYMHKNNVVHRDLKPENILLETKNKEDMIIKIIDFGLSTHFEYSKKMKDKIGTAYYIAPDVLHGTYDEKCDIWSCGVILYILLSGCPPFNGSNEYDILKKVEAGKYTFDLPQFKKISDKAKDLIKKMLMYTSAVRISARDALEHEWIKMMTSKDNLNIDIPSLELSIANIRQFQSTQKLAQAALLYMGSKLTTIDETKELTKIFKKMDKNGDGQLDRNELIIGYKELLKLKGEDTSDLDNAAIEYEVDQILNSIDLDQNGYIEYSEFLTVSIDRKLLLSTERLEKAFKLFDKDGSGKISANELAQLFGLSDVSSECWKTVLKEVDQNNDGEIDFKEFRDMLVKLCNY

What is called inhibition is the change of the read-out against control, counted positive when it falls. Take `CN1CC=C(c2csc3ccc(NC(=O)Nc4ccc(-c5ccncc5)c(Cl)c4)cc23)CC1`: the growth inhibition in test [1] is 101% (active); in test [4] it was 102% (active). For the same compound, the inhibition in test [2] is 10%; in test [3], 6%. The result in test [5], in test [6], in test [7] and in test [8] was inactive.

In the case of `O=C1Nc2cccc3c2C1(CCCCCN1CC=C(c2c[nH]c4ccccc24)CC1)CCC3` (stereo not drawn), the figures for the growth inhibition in test [1] and in test [4] were 89% (active) and 94% (active), respectively. For the same compound, the values for the inhibition in test [2] and in test [3] were 2% and 3%, respectively. For the same compound, the outcome in test [5], in test [6], in test [7] and in test [8] was inactive.

Turning to `CC[C@H]1CN2CC[C@@H]1C[C@H]2[C@H](O)c1cc(N2CCC(C)CC2)nc2ccc(OC)cc12`, the growth inhibition is 98% (active) in test [1] and 99% (active) in test [4]. Besides, the inhibition in test [2] was 16%; in test [3], 1%. In addition, the outcome in test [5], in test [6], in test [7] and in test [8] was inactive.

In the case of `CC[C@H]1CN2CC[C@@H]1C[C@H]2[C@H](O)c1cc(-c2ccc(F)cc2)nc2ccc(O)cc12`, the growth inhibition in test [1] and in test [4] was 99% (active) each time. In addition, the inhibition in test [2] was 25%; in test [3], -2%. In addition, the result in test [5], in test [6], in test [7] and in test [8] was inactive.

Take `Oc1cccc(C2CCCN(Cc3cccc4cc[nH]c34)C2)c1` (stereo not drawn): the results for the growth inhibition in test [1] and in test [4] were 82% (active) and 101% (active), respectively. The values for the inhibition in test [2] and in test [3] were 16% and -2%, respectively. Moreover, the result in test [5], in test [6], in test [7] and in test [8] was inactive.

With `Cc1cc(N(C)C2CCN(C)CC2)nc(Nc2ccc(Br)cc2)n1`, the growth inhibition in test [1] was 92% (active); in test [4], 100% (active). In addition, the figures for the inhibition in test [2] and in test [3] were -5% and 2%, respectively. Besides, the result in test [5], in test [6], in test [7] and in test [8] was inactive.

`O=C1COc2ccccc2N1CCN1CCC(NCc2ccc(-c3cccs3)cc2)CC1`: the growth inhibition in test [1] is 18%; in test [4], 87% (active). Further, the figures for the inhibition in test [2] and in test [3] were 37% and -4%, respectively. Besides, the outcome in test [5], in test [6], in test [7] and in test [8] was inactive.

Regarding `CC[C@H]1CN2CC[C@H]1C[C@H]2[C@H](O)c1cc(-c2cccc(Cl)c2)nc2ccc(OC)cc12`, the results for the growth inhibition in test [1] and in test [4] were 99% (active) and 98% (active), respectively. Moreover, the inhibition in test [2] is 16%; in test [3] it was 6%. Moreover, the outcome in test [5], in test [6], in test [7] and in test [8] was inactive.

As for `COC(=O)c1ccc(C[C@@H](C)NC[C@H](O)c2cccc(OCc3ccccc3)c2)cc1`, the growth inhibition is 37% in test [1] and 86% (active) in test [4]. Further, the inhibition in test [2] is 11%; in test [3], 1%. Also, the result in test [5], in test [6], in test [7] and in test [8] was inactive.

For `COc1ccc(OC)c(C(O)CNC(C)C)c1` (stereo not drawn), the growth inhibition in test [1] was -2%; in test [4], 96% (active). Also, the inhibition in test [2] was 3%; in test [3] it was -9%. For the same compound, the result in test [5], in test [6], in test [7] and in test [8] was inactive.

`Cc1ccc(C)c(C=CC(=O)NC2CCC(CN3CCC(c4c[nH]c5ccccc45)CC3)CC2)c1` (stereo not drawn): the growth inhibition in test [1] was 55% (active) and 80% (active); in test [4] it was 101% (active) and 102% (active). Also, the inhibition in test [2] was 38% and 46%; in test [3], 3% and 5%. Besides, the result in test [5], in test [6], in test [7] and in test [8] was inactive.

On to `O=C(NC1CCC(CN2CCC(c3c[nH]c4ccccc34)CC2)CC1)c1cc(-c2ccc(F)cc2F)ccc1O` (stereo not drawn), for which the growth inhibition in test [1] and in test [4] was 101% (active) each time. Besides, the inhibition was 30% in test [2] and 0% in test [3]. For the same compound, the result in test [5], in test [6], in test [7] and in test [8] was inactive.

Regarding `COC(=O)c1ccc(CC(C)NCC(O)c2cccc(Cl)c2Cl)cc1` (stereo not drawn), the growth inhibition in test [1] and in test [4] was 98% (active) each time. Further, the inhibition in test [2] was -1%; in test [3] it was -6%. For the same compound, the result in test [5], in test [6], in test [7] and in test [8] was inactive.

Take `CC(Cc1ccc(Oc2ccccc2)cc1)NCC(O)c1cccc(C(F)(F)F)c1` (stereo not drawn): the growth inhibition in test [1] was 99% (active); in test [4] it was 98% (active). Also, the inhibition in test [2] is 16%; in test [3], 4%. Besides, the result in test [5], in test [6], in test [7] and in test [8] was inactive.

In the case of `CC1(CCCCN2CC=C(c3c[nH]c4ccccc34)CC2)C(=O)Nc2ccccc21` (stereo not drawn), the growth inhibition was 90% (active) in test [1] and 94% (active) in test [4]. Also, the inhibition in test [2] is 3%; in test [3], 4%. Moreover, the outcome in test [5], in test [6], in test [7] and in test [8] was inactive.

Take `CC[C@H]1CN2CC[C@H]1C[C@H]2[C@H](O)c1cc(-c2cccc(C)c2)nc2ccc(OC)cc12`: the growth inhibition in test [1] and in test [4] was 100% (active) each time. The inhibition was 15% in test [2] and 3% in test [3]. Further, the outcome in test [5], in test [6], in test [7] and in test [8] was inactive.

Turning to `S=C(NCC1CCCCC1)NC1CCC(CN2CCC(c3c[nH]c4ccccc34)CC2)CC1` (stereo not drawn), the figures for the growth inhibition in test [1] and in test [4] were 10% and 88% (active), respectively. For the same compound, the inhibition in test [2] was 29%; in test [3], 6%. Also, the outcome in test [5], in test [6], in test [7] and in test [8] was inactive.

Regarding `CC[C@H]1CN2CC[C@H]1C[C@H]2[C@H](O)c1cc(N2CCCC(C(=O)N(CC)CC)C2)nc2ccc(OC)cc12` (stereo partly drawn), the growth inhibition in test [1] is 99% (active); in test [4] it was 101% (active). In addition, the inhibition in test [2] is -13%; in test [3], -2%. The outcome in test [5], in test [6], in test [7] and in test [8] was inactive.

Take `CC[C@H]1CN2CC[C@H]1C[C@@H]2[C@H](O)c1ccnc2ccc(O)cc12`: the growth inhibition in test [1] is -4%; in test [4], 94% (active). For the same compound, the inhibition in test [2] was -3%; in test [3], -2%. The result in test [5], in test [6], in test [7] and in test [8] was inactive.

For `CC(=O)N(Cc1ccccc1-c1cccc(CNCc2ccc3c(c2)OCO3)c1)C1CCN(Cc2ccccc2)CC1`, the growth inhibition is 44% in test [1] and 85% (active) in test [4]. The inhibition is 17% in test [2] and -3% in test [3]. Besides, the result in test [5], in test [6], in test [7] and in test [8] was inactive.

On to `N#Cc1c(F)cc(N2CCC(NCC[C@H](N)Cc3ccc(F)c(F)c3)CC2)cc1F`, for which the growth inhibition was 26% in test [1] and 102% (active) in test [4]. For the same compound, the inhibition in test [2] is 70% (active); in test [3], 4%. For the same compound, the outcome in test [5], in test [6], in test [7] and in test [8] was inactive.
